In PubChem BioAssay (NCI):
The panel holds about 79,000 compounds, 15% with a hit somewhere; the sample as a whole holds those more often. Calls of active or inactive are those of the source. Cut-off read from the data, not from the text of the source: active = growth inhibition above about 70%; inactive = the rest.

test: NCI Yeast Anticancer Drug Screen. Data for the rad50 strain (AID 155);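 note: 0% = growth of vehicle-only cultures of the same strain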; settings: S. cerevisiae rad50 strain growth inhibition; at 50.0 µM; hits give high values
Procedure: Growth inhibition of yeast strains with defined genetic alterations is measured as a screen for potential anti-cancer activity. Selected strains with alterations in DNA damage repair or cell cycle control were exposed to compounds and growth inhibition was measured relative to vehicle treated controls. The strain used in this assay is rad50

SMILES	growth inhibition
CN(C)C(=O)CCOc1ccccc1	0.55% (inactive)
NC(=O)c1cn(C2OC(CO)C(O)C2O)c(=O)[nH]c1=O (stereo not given)	14.2% (inactive)
COC(=O)CC1C(OC)OC23CCC1C2(C)CCC1C3CCC2CC(OC(C)=O)CCC21C (stereo not given)	28.1% (inactive)
CC(C)c1ccc2c(c1)CC[C@H]1[C@](C)(COCCC#N)CCC[C@]21C	-10.9% (inactive)
NC(=O)CC1(C(=O)O)c2ccccc2-c2ccccc21	17.1% (inactive)
Cc1ccc(N=Nc2ccc(C)cc2NC(=O)Nc2cc([N+](=O)[O-])ccc2F)cc1	13.4% (inactive)
NC(=O)N/N=C/c1cccc2ccccc12	24.2% (inactive)
O=C1CCN2CCC(=O)c3c2c(cc2ccccc32)N1	6.25% (inactive)
CC(COCc1ccccc1)NCc1ccccc1 (stereo not given)	-7.35% (inactive)
COc1ccc(N2NC(c3ccccc3)(c3ccccc3)C(C)C2=O)cc1 (stereo not given)	48.2% (inactive)
CCOC(=O)C(/C=N\C(=S)Nc1ccc(OCC)cc1)=C(/O)c1ccccc1	-49.1% (inactive)
COc1ccccc1N=NC1=C2Nc3ccccc3N=C1N(c1ccccc1OC)C(=S)N2c1ccccc1C	-10.3% (inactive)
COc1cc(C(=O)Nc2ccc(S(=O)(=O)Nc3nc(C)cc(C)n3)cc2)cc(OC)c1OC	-10.7% (inactive)
COc1ccc(C2OCC(COC(C)=O)O2)cc1OC (stereo not given)	-11% (inactive)
COc1ccc(C(=O)C/C(=N\N(C(=O)c2ccc(OC)cc2)c2ccccc2)c2ccc(OC)cc2)cc1	13.6% (inactive)
Cc1ccc(S(=O)(=O)C2c3nc4ccccc4cc3-c3nc4ccccc4nc32)cc1 (stereo not given)	-10.8% (inactive)
COc1csn[n+]1-c1ccc(C)cc1	7.7% (inactive)
N#CC1(NC(=O)N(CCCl)N=O)CCCCC1	4.8% (inactive)
Cc1ccc(S(=O)(=O)ON/N=c2\ccn(C)c3ccccc23)cc1	38.1% (inactive)
COc1ccc(-c2cc(O)cc(C)c2N)c(OC)c1OC	17.1% (inactive)

SMILES	growth inhibition
O=[N+]([O-])c1ccc(/C(=C/c2ccc(F)cc2)S(=O)(=O)c2ccccc2)o1	37.4% (inactive)
c1cc(CSSCc2ccncc2)ccn1	-15% (inactive)
COC(=O)C1=C(C)N(NC(N)=O)C2(N)N(NC(N)=O)C(C)=C(C(=O)OC)C12C(=O)OC (stereo not given)	-9.65% (inactive)
CC(O)COc1ccc(OCc2ccccc2)cc1 (stereo not given)	26.6% (inactive)
CC(=O)NC(Cc1ccccc1)C(=O)Nc1ccc(C)cc1 (stereo not given)	14.3% (inactive)
CCCc1ccc(N=Nc2ccc(C(=O)O)cc2)cc1	-1.25% (inactive)
C=C1CCCC(C)(C)C1CC/C(C)=C/CC/C(C)=C/CO (stereo not given)	-0.75% (inactive)
CCc1ccc(O[Si](C)(C)C)cc1	5.35% (inactive)
COc1ccc(Cc2cc3c(cc2OCC(=O)Nc2ccccn2)OCO3)cc1	22.2% (inactive)
CCCc1nc2ccccc2c(=O)n1/N=C/c1ccc(Cl)cc1	0.5% (inactive)
C/C(CC(=O)Nc1ccc(Cl)cc1)=N\NC(=O)C[n+]1ccccc1	1.35% (inactive)
CCCCCCCCCCCCCCCCOc1ccc(Sc2ccc([N+](=O)[O-])cc2)cc1	44.5% (inactive)
c1ccc(NCNC2Nc3ccccc3N2)cc1	-25.9% (inactive)
O=C(O)C1CC=CCC1C(=O)Nc1cccc(O)c1 (stereo not given)	-16.9% (inactive)
O=C(O)CCc1nc2c(n1Cc1ccccc1)C(=O)c1ccccc1C2=O	28.4% (inactive)
OCCN(/N=C\c1ccc2ccccc2c1)C1=NCCN1	15.3% (inactive)
c1ccc(Cc2nnc3n2CCC(c2ccccc2)S3)cc1 (stereo not given)	-9.8% (inactive)
CCOc1ccc(Nc2nc(C(Cl)(Cl)Cl)cc(C(Cl)(Cl)Cl)n2)cc1CN(CC)CC	98.2% (active)
O=C(CCCCCC(=O)NO)NO	-0.8% (inactive)
CC(=O)Oc1c(C(=O)O)cccc1-c1ccccc1	-12.8% (inactive)
